Data on 13 molecules can be found in PubChem BioAssay (NCI).

Compounds without any hit were thinned out: in the full panel of roughly 83,000, 20% have a hit.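 Treatment: one concentration, 48 hours, 96-well format. Scoring: percent growth, with anything below 10 considered active.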 Activity calls are given as the source filed them.

The assay relates to MDA-MB-468 breast. The experiment in a line: NCI-60 one-dose screen, 48 h (100 = growth as untreated, 0 = no growth, -100 = all killed). Conditions: 10 µM unless noted.
Take `O=C(COc1ccc(/C=C2\Cc3ccc(Cl)cc3C2=O)cc1)Nc1nc2ccccc2s1`: the growth was 109% (inactive).
With `Cn1nc(C(C)(C)C)cc1NC(=O)Cc1ccc(/C=C2\C(=O)Nc3ccccc32)cc1`, the growth is 20% (inactive).
As for `COc1ccc(-c2oc3cc(O)c(OC)c(O)c3c(=O)c2OC)cc1O`, the growth is -26.6% (active).
Regarding `O=C(NCc1ccco1)Nc1cccc2c(NC(=O)NCc3ccco3)cccc12`, the growth is 85.7% [100 µM] (inactive).
Turning to `OC(CN1CCCC2CCCCC21)c1cc2ccccc2c2ccccc12` (stereo not drawn), the growth was -24.4% (active).
As for `C=C1C(=O)O[C@H]2[C@H]1CC/C(COC(=O)/C=C\C(=O)NCc1ccc(Cn3c(=O)sn(CCCI)c3=O)cc1)=C\CC[C@@]1(C)O[C@@H]21`, the growth is -82.1% (active).
As for `Cc1cccc(NC(c2cc3cccc4ccc5cccc2c5c43)c2nnnn2C(C)(C)C)c1C` (stereo not drawn), the figure is -10.3% (active); as for `CN1C(=O)C2(SCC(C(=O)NCc3ccccc3)N2C(=O)C2CCCCC2)c2ccccc21` (stereo not drawn), 98.2% (inactive); as for `COC(=O)[C@H](C)NC(=O)[C@@H]1CCCN1C(=O)CNC(=O)[C@H](C)N`, 98.7% (inactive).
As for `Cn1cc(-c2ccc3nc(-c4ccc(CC(=O)ONc5cc(C(C)(C)C)on5)cc4)cnc3c2)cn1`, the figure is 45.8% (inactive).
Regarding `N#CCCOc1ccccc1`, the growth is 114% (inactive).
On to `COc1ccc(OC)c([C@H]2c3[nH]c4ccccc4c3C[C@H]3C(=O)N(CCCCCCC(=O)NO)CC(=O)N23)c1`, for which the growth is 74.9% (inactive).
For `CCN(CC)CCSc1c2ccc(Cl)cc2nc2ccc(OC)cc12`, the growth is -17.5% (active).
